Laboratory results reported in PubChem BioAssay AID434958 (Southern Research Specialized Biocontainment Screening …, 2010).
Screen size: about 1,200 compounds; about 400 (33%) were called active. No rule for the calls is given here. Only a sample is shown. Entries with a potency or affinity are not part of this list.

Experiment: mammalian cell cytotoxicity, dose response, cytotoxicity control (AID 434958);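 also: cells exposed to compound for 72 hours before readout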
Details: cytotoxicity counter-screen; series mostly up to 40 µM
In the case of `COc1ccc(NC(=O)COC(=O)Cc2ccc(-c3ccccc3)cc2)c(OC)c1`, the outcome is reported as “inactive”. In the case of `COc1ccccc1NC(=O)COc1ccc(CO)cc1Cl`, the outcome is reported as “inactive”. In the case of `COc1cccc(C(=O)C2CCCN(Cc3ccccn3)C2)c1` (configuration not stated), the outcome is reported as “inactive”. With `COc1ccc(-c2cc3cc(OC)c(OC)cc3c(C)n2)cc1` the outcome was “inactive”. For `COc1ccc(OC)c2nc(-c3ccc4c(c3)OCO4)ccc12`, the outcome was “inactive”. For `CC(=O)c1c(OC(=O)c2cccc(Cl)c2)c2ccccc2n1C`, the outcome was “inactive”. With `CCOC(=O)c1ccc(N2CN(C3CCCCC3)CNC2=S)cc1` the outcome was “inactive”. With `N=C1C(c2nc3ccccc3[nH]2)=C(O)CN1c1ccc(F)cc1` the outcome was “inactive”. In the case of `Cn1c2ccccc2c(=O)c2cc(C#CC3(O)CCCCC3)ccc21`, the outcome is reported as “inactive”. For `O=C(O)C1CC(=O)N(c2ccc(OCc3ccccc3Cl)cc2)C1` (configuration not stated), the outcome was “inactive”. In the case of `CSc1ccccc1C(=O)Nc1cccc([N+](=O)[O-])c1C`, the outcome is reported as “inactive”. In the case of `Cc1nn(-c2ccccc2)c(N2CCCC2)c1/C=C1\N=C(c2ccc(F)cc2)OC1=O`, the outcome is reported as “inactive”. In the case of `Cc1cc(C)nc(SCC(=O)Nc2ccccc2[N+](=O)[O-])n1`, the outcome is reported as “inactive”. With `Cc1sc2nc(C(C)(C)C)oc(=O)c2c1C` the outcome was “inactive”. With `CC/C(=N\NC(=O)c1ccc(-c2ccccc2)cc1)C12CC3CC(CC(C3)C1)C2` the outcome was “inactive”. With `CCCCOc1ccc(C(=O)Oc2cccnc2)cc1` the outcome was “inactive”. For `CN(C)S(=O)(=O)c1ccc(C(=O)OCC2CC2(Cl)Cl)cc1` (configuration not stated), the outcome was “inactive”. In the case of `N/C(=N\c1nc2ccccc2o1)NC(=O)c1ccccc1Br`, the outcome is reported as “inactive”. With `CCOC(=O)N1CCN(C(=O)CSc2nnc(COc3ccccc3)o2)CC1` the outcome was “inactive”. With `O=C1C(Cl)=C(N2CCCCC2)C(=O)N1c1ccccc1` the outcome was “inactive”. For `CCNC(=S)N/N=C1\C(=O)c2cccc3cccc1c23`, the outcome was “inactive”. For `O=C(CSc1ncnc2c1cnn2-c1ccccc1)Nc1ccc2c(c1)OCO2`, the outcome was “inactive”. For `Fc1ccc(-c2csc(NC(=S)Nc3ccccc3)n2)cc1`, the outcome was “inactive”. In the case of `O=C(CCC(=O)Nc1ccccc1)NNC(=O)c1ccco1`, the outcome is reported as “inactive”. For `Cc1ccccc1OCC(=O)Nc1ccccc1N1CCOCC1`, the outcome was “inactive”. In the case of `COc1cccc(NC(=O)C2CC2)c1`, the outcome is reported as “inactive”. For `Cc1ccc(C)c(NC(=O)c2cc(-c3cccnc3)nc3ccccc23)c1`, the outcome was “inactive”. With `c1ccc(Nc2ncnc3c2oc2ccccc23)cc1` the outcome was “inactive”. In the case of `C=CCNC(=S)NC(=O)c1csc([N+](=O)[O-])c1`, the outcome is reported as “inactive”. For `COC(=O)c1ccc(/C=N\NC(=O)c2ccc(C)cc2Cl)cc1`, the outcome was “inactive”. In the case of `CC1CCN(CCOc2ccc(OCc3ccccc3)cc2)CC1`, the outcome is reported as “inactive”. For `Cc1ccc(S(=O)(=O)NCCCCCC(=O)Nc2ccccn2)cc1`, the outcome was “inactive”. With `Cn1c(O)c(/C=C2/C=CC=N2)c(=O)[nH]c1=O` the outcome was “inactive”. With `COc1ccc(NC(=O)c2cc(C)nc3ccccc23)c(OC)c1` the outcome was “inactive”. With `Cc1cc(C)c(C)c(S(=O)(=O)N2C(=S)NC(=O)C2CC(C)C)c1C` (configuration not stated) the outcome was “inactive”. In the case of `CC(=O)c1ccc(OC(=O)N(c2ccccc2)c2ccccc2)cc1`, the outcome is reported as “inactive”. For `CN(C)C1=C(Cl)C(=O)N(c2ccc(Cl)c(Cl)c2)C1=O`, the outcome was “inactive”. In the case of `CCCCOc1ccccc1NC(=O)c1ccco1`, the outcome is reported as “inactive”. For `O=c1c2c3n(c(=S)nc2[nH]n1-c1ccccc1)CCCCC3`, the outcome was “inactive”. With `CCN(CC(=O)Nc1ccc2c(c1)OCCO2)C(=O)c1ccc([N+](=O)[O-])s1` the outcome was “inactive”. In the case of `COc1ccc(N2C(=O)NC(=O)/C(=C\c3ccc([N+](=O)[O-])s3)C2=O)cc1`, the outcome is reported as “inactive”. With `COc1ccc(NCC(=O)N/N=C/C(C)c2ccccc2)cc1` (configuration not stated) the outcome was “inactive”. For `Cc1cc(/C=N/NC(=O)CC#N)c(C)n1-c1ccc([N+](=O)[O-])cc1`, the outcome was “inactive”. In the case of `CCCc1cc(C(=O)OCC(=O)N2CCN(c3ccc(OC)cc3)CC2)sc1C`, the outcome is reported as “inactive”. For `COc1cc(C(=O)NNC(=O)c2cc(-c3ccccc3)n[nH]2)cc(OC)c1C`, the outcome was “inactive”. In the case of `COc1ccc(C2c3c(C)nn(-c4ccccc4)c3NC(=O)N2c2ccccc2)cc1` (configuration not stated), the outcome is reported as “inactive”. In the case of `CCOC(=O)C1CSC(CC(=O)Nc2ccc(Cl)c(Cl)c2)C(=O)N1` (configuration not stated), the outcome is reported as “inactive”. With `CCOC(=O)C1CCN(c2ccc(C(N)=O)cc2[N+](=O)[O-])CC1` the outcome was “inactive”. With `CCCCC(=O)NC(=S)Nc1ccc(NC(=O)C(C)C)c(OC)c1` the outcome was “inactive”. With `O=C1C(Cl)=C(N2CCCCCC2)C(=O)N1c1ccc(Br)cc1` the outcome was “inactive”. For `CCOCC(=O)Nc1cc(C(F)(F)F)ccc1Oc1cccc(Br)c1`, the outcome was “inactive”. For `COc1cc(OC)c(C(=O)Nc2cccc3ccccc23)cc1OC`, the outcome was “inactive”. With `C/C(=N\OCC(=O)Nc1nc2ccccc2s1)c1ccccc1` the outcome was “inactive”. In the case of `CCCCNC(=O)c1onc(CSc2ccc(OC)cc2)c1C(=O)O`, the outcome is reported as “inactive”. With `COC(=O)c1c(NC(=O)C2c3ccccc3Oc3ccccc32)sc(C)c1C` the outcome was “inactive”. For `COc1ccc(OC)c(NC(=O)c2ccccc2SC)c1`, the outcome was “inactive”. For `COc1ccc(Cl)cc1NC(=O)C/C(C)=N/NC(=O)CC#N`, the outcome was “inactive”. For `O=C(CCSc1ccccc1)Nc1nc2c(s1)CCCC2`, the outcome was “inactive”. For `CCOC(=O)C(=CNc1ccc2c(c1)c1ccccc1n2CC)C(=O)OCC`, the outcome was “inactive”. In the case of `Cc1cc(C)cc(SCc2noc(C(=O)NC(C)C)c2C(=O)O)c1`, the outcome is reported as “inactive”. For `COc1ccccc1C(=O)Nc1ccc2c3c(cccc13)CC2`, the outcome was “inactive”. For `CCOC(=O)CNC(=O)/C(=C\c1ccc(F)cc1)NC(=O)c1ccccc1`, the outcome was “inactive”. In the case of `CC(/C=N/NC(=O)c1cc(C(C)(C)C)[nH]n1)=C\c1ccccc1`, the outcome is reported as “inactive”. In the case of `C/C(CC(=O)NCc1ccco1)=N\NC(=O)CC#N`, the outcome is reported as “inactive”. In the case of `COc1ccc(/C(O)=C/C(=O)C(=O)NNC(=O)C(O)(c2ccccc2)c2ccccc2)cc1`, the outcome is reported as “inactive”. For `CCOC(=O)c1cc(-c2ccccc2)sc1NC(=O)C(C)N1C(=O)NC(C)(c2ccc(Cl)cc2)C1=O` (configuration not stated), the outcome was “inactive”. In the case of `Cc1ccc(C)c(CSc2nnc(C)c(=O)n2N)c1`, the outcome is reported as “inactive”. For `O=C(/C=C/c1cc(Br)ccc1F)OCC(=O)N1CCCC1`, the outcome was “inactive”. For `CCc1cc(C(=O)O)c(NC(=O)/C=C/c2ccc(OC)cc2)s1`, the outcome was “inactive”. In the case of `CC(C)Oc1ccc(N2CC(C(=O)Nc3ccccc3F)CC2=O)cc1` (configuration not stated), the outcome is reported as “inactive”. For `CSc1nnc(-c2ccc(NC(N)=S)cc2)o1`, the outcome was “inactive”. In the case of `Cc1ccc(S(=O)(=O)N[C@H](C(=O)OCn2nnc3ccccc3c2=O)C(C)C)cc1`, the outcome is reported as “inactive”. With `O=C(CNC(=O)c1ccc(Br)cc1)NCC(=O)OCc1ccc(Cl)cc1` the outcome was “inactive”. In the case of `O=C(CSC1CS(=O)(=O)c2cc([N+](=O)[O-])ccc21)NNC(=O)c1ccccc1` (configuration not stated), the outcome is reported as “inactive”. With `O=C1O/C(=C/c2ccccc2)N=C1c1ccccc1` the outcome was “inactive”. For `NNC(=S)Nc1ccc(C(F)(F)F)cc1Cl`, the outcome was “inactive”. With `CCCOc1ccc(C2Nc3cccc4cccc(c34)N2)cc1` the outcome was “inactive”. For `Cc1cccc(NC(=O)c2cc3ccccc3c(=O)o2)n1`, the outcome was “inactive”. In the case of `O=C(CCSc1nnc(-c2ccncc2)o1)Nc1ccccc1Cl`, the outcome is reported as “inactive”. For `Cc1ccc(N=Cc2c(O)ccc3ccccc23)cc1F`, the outcome was “inactive”. For `COc1cccc(/C=N/Nc2nc(N3CCCC3)nc(N3CCCC3)n2)c1O`, the outcome was “inactive”. For `COC(=O)c1ccccc1NC(=O)CSCC(=O)Nc1ccc(F)cc1`, the outcome was “inactive”. With `COc1ccccc1/C=N/NC(=S)Nc1cccnc1` the outcome was “inactive”. For `O=C(CSc1ncn[nH]1)Nc1cccc2ccccc12`, the outcome was “inactive”. With `COc1cccc(/C=N/NC(N)=S)c1OS(=O)(=O)c1ccccc1` the outcome was “inactive”. In the case of `CONC(=O)c1cc(OCC(F)(F)F)ccc1OCC(F)(F)F`, the outcome is reported as “inactive”. In the case of `COC(=O)c1cccc(NC(=S)NCCC2=CCCCC2)c1`, the outcome is reported as “inactive”. For `O=C(NCC1COc2ccccc2O1)C1CCC(CNc2c(N3CCCCC3)c(=O)c2=O)CC1` (configuration not stated), the outcome was “inactive”. In the case of `Cc1ccc(-n2ncc(-c3nnc(SCC(=O)NC4CCCC4)o3)c2N)cc1C`, the outcome is reported as “inactive”. With `COc1cc(C(F)(F)F)nc2ccc(C#CCOC(=O)Nc3ccccc3)cc12` the outcome was “inactive”. For `O=C(CN1CCC(O)(c2ccc3c(c2)OCO3)CC1)OC1CCCCC1`, the outcome was “inactive”. For `COc1ccc2nc(NC(=O)c3ccc(Br)s3)sc2c1`, the outcome was “inactive”. For `COc1ccc(C(=O)Nc2nc3ccc(OC)cc3s2)cc1`, the outcome was “inactive”. In the case of `O=C(COC(=O)c1ccc([N+](=O)[O-])s1)NCc1ccc(F)cc1`, the outcome is reported as “inactive”. With `CCOc1ccc(NC(=S)Nc2cccnc2)cc1` the outcome was “inactive”. In the case of `Cc1c(C(=O)Nc2cccnc2)oc2ccc(Br)cc12`, the outcome is reported as “inactive”. For `COc1cc(NC(=O)C2CCCCC2)c(OC)cc1NC(=O)CN1CCCCC1`, the outcome was “inactive”. With `Cc1nnc(SCc2ccc(C(=O)Nc3cc(Cl)ccc3C)cc2)s1` the outcome was “inactive”. With `Cc1ccc(S(=O)(=O)NCCCCCC(=O)Nc2nccs2)cc1` the outcome was “inactive”. For `CCc1ccc2nc(/N=C(\N)NC(=O)c3ccccc3)nc(C)c2c1`, the outcome was “inactive”. With `COc1ccc(C(=O)Nc2ccc(C(=O)OCC(=O)c3ccccc3)cc2)cc1` the outcome was “inactive”. With `O=S1(=O)CCO[C@H]2Cc3ccccc3[C@H]2N1Cc1ccc(Cl)cc1` the outcome was “inactive”. In the case of `Cc1ccc(SCCNC(=O)c2ccc(C)c([N+](=O)[O-])c2)cc1`, the outcome is reported as “inactive”. In the case of `Cc1ccc(NC(=O)O/N=C/c2c(C)nn(C(C)(C)C)c2C)cc1Cl`, the outcome is reported as “inactive”. For `COc1ccc(-c2csc(NC(=O)c3c(C)noc3C)n2)cc1`, the outcome was “inactive”. In the case of `O=C1CCNc2c(Cl)cccc21`, the outcome is reported as “inactive”. With `Cc1ccc(NC(=O)CSc2nnc([C@@H]3CCCN3C(=O)OC(C)(C)C)o2)c(C)c1` the outcome was “inactive”. In the case of `CCCCCNCc1cccc(Br)c1`, the outcome is reported as “inactive”. For `O=C1C2CCN(CC2)C1Cc1ccc(OCCOc2ccccc2)cc1` (configuration not stated), the outcome was “inactive”. With `Nc1ccc(C(=O)O)c(O)c1` the outcome was “inactive”. In the case of `COc1ccc(C(=O)NC(=S)Nc2ccc(S(=O)(=O)Nc3cc(C)on3)cc2)cc1OC`, the outcome is reported as “inactive”. In the case of `Cc1nn(C)c(C(=O)NC(=S)Nc2ccccc2Br)c1Cl`, the outcome is reported as “inactive”. With `Cc1cc(C(=O)Nc2nnc(-c3ccccc3)s2)no1` the outcome was “inactive”. With `O=C(Nc1ccc(F)cc1)c1sc2cc(C(F)(F)F)cnc2c1-c1cccs1` the outcome was “inactive”. For `CC(=O)c1c(C)[nH]c(C(=O)OCC(=O)Nc2nnc(-c3ccccc3)o2)c1C`, the outcome was “inactive”. With `Cc1ccc(NC(=O)CCS(=O)(=O)c2cccc3nonc23)cc1` the outcome was “inactive”. For `CCOc1ccc(-c2nnc(-c3cccs3)o2)cc1OCC`, the outcome was “inactive”.
